Consider 97 molecules from PubChem BioAssay AID739 (SRMLSC, 2007).

Structures are written as SMILES. Screen size: about 98,000 compounds; about 880 (0.9%) were called active. This is one part of a sample in which actives are shown more often than they occur. Rule as the data show it: active = inhibition above about 30%; inactive = the rest.

This test in a line: phenotypic screen on post-Golgi transport, primary screen (AID 739).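 Also: yeast cells grown in 1536-well plates; yeast grown about 18 h at 30C before absorbance read.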 Particulars: post-Golgi transport phenotypic cell assay; at 10 µM; stronger effect = higher value.
By inhibition is commonly meant the change of the read-out against control, counted positive when it falls. On to `CCn1c(/C=C/c2ccc([N+](=O)[O-])o2)nc2ccccc2c1=O`, for which the inhibition is 76.6% (active).

With `CC(C)NC(=O)C(=O)NCCN1CCN(S(=O)(=O)c2ccc(Cl)cc2)CC1`, the inhibition is 1.12% (inactive).

For the molecule `Cc1cccc(C(=O)Nc2ccccc2-c2nnn(CC(=O)Nc3ccc4c(c3)OCCO4)n2)c1`, the inhibition was -5.17% (inactive).

For `CC(CCc1ccccc1)NC(=O)c1ccc(Br)o1` (configuration not stated), the inhibition was 2.83% (inactive).

Turning to `c1ccc2c(CSCc3nc4ccccc4[nH]3)cccc2c1`, the inhibition is 4.1% (inactive).

In the case of `CC1(C)CCCC2=C1CC1C(=O)N(c3ccccc3)C(=O)C1C2` (configuration not stated), the inhibition was -1.13% (inactive).

Take `Fc1ccc(-n2c(Cc3ccccc3)nnc2SCc2nc(-c3ccc(Cl)cc3)no2)cc1`: the inhibition was -6.61% (inactive).

As to `Cc1ccn2cc(-c3nonc3C)cc2c1`, the inhibition was 37.3% (active).

`COC(=O)Nc1ncc(CN2CCCCC2)s1`: the inhibition was -4.67% (inactive).

Consider `O=C(CSc1nnc(-c2ccccc2)o1)N1CCOCC1`, for which the inhibition was 8.7% (inactive).

In the case of `CC(C)Cc1nc(N2CCOCC2)c(C#N)c2c1CCC2`, the inhibition is 35% (active).

As to `CCCc1cc(=O)[nH]c(SCC(=O)c2cc(C)n(CCC)c2C)n1`, the inhibition was -4.22% (inactive).

On to `CCCCC(=O)Nc1nc(C)c(-c2csc(Nc3ccc(Cl)cc3)n2)s1`, for which the inhibition is 32.9% (active).

In the case of `Cc1cccc(C(=O)N2CCCN(C(=O)c3cccc(C)c3)CC2)c1`, the inhibition was 17.7% (inactive).

For `O=C(COc1ccccc1F)NC1CC1`, the inhibition was 15.2% (inactive).

Regarding `O=C(OCc1cn(-c2ccc(Cl)c(Cl)c2)nn1)c1ccccc1Cl`, the inhibition is -1.94% (inactive).

Take `CCCCCCC(=O)Nc1nc(C)c(-c2csc(Nc3cc(Cl)ccc3OC)n2)s1`: the inhibition was -2.77% (inactive).

For the molecule `CCCCNC(=S)NNC(=O)c1cc(C)on1`, the inhibition was 0.65% (inactive).

Consider `COc1ccc(NC(=O)/C(Cl)=C(/Cl)S(=O)Cc2ccc(C)cc2)cn1` (configuration not stated), for which the inhibition was 107% (active).

Take `CCCCCCC(=O)Nc1nc(C)c(-c2csc(Nc3cccc(OC)c3)n2)s1`: the inhibition is -3.09% (inactive).

For the molecule `COc1ccc(Br)cc1S(=O)(=O)N1CCN=C1C`, the inhibition is 31.5% (active).

For the molecule `COC(=O)c1c(NC(=O)c2cccs2)sc2c1CCCC2`, the inhibition was 3.23% (inactive).

Take `CCCC(=O)Nc1ccc(Cl)c(NC(=O)c2ccc(Br)o2)c1`: the inhibition was 0.4% (inactive).

Regarding `CCCc1noc2c1/C(=N\O)CCC2`, the inhibition was 13.6% (inactive).

With `CCN(CC)CCCNC(=O)CCc1ccccc1`, the inhibition is 3.7% (inactive).

As for `Fc1ccc(N2N=C(c3cccs3)CC2c2ccco2)c(F)c1` (configuration not stated), the inhibition is 8.56% (inactive).

Take `O=C(COc1ncnc2c(Cl)cc(Cl)cc12)N1CCN(S(=O)(=O)c2ccccc2)CC1`: the inhibition is 18.3% (inactive).

For the molecule `Cc1nc2cc(NC(=O)CSc3nc4c(C)cccc4cc3C#N)ccc2s1`, the inhibition was -0.17% (inactive).

As for `O=C(Nc1nnc(CCOCCOCCc2nnc(NC(=O)c3ccco3)s2)s1)c1ccco1`, the inhibition was -30.3% (inactive).

Regarding `CCCOc1cc(C)c(S(=O)(=O)n2nnc3ccccc32)cc1C`, the inhibition was 0.66% (inactive).

With `CC(C)CCNc1nc(N2CCCC2)c2c(c1C#N)CCN(C)C2`, the inhibition is -1.14% (inactive).

Regarding `CC(C)c1ccc(NS(=O)(=O)c2cn(C)c(=O)n(C)c2=O)cc1`, the inhibition is 76% (active).

`CCn1cc(C(=O)N2CCN(Cc3ccc4c(c3)OCO4)CC2)c2cc(OC)c(OC)cc2c1=O`: the inhibition was -1.13% (inactive).

With `CCOc1cccc(C(=O)Nc2cccnc2)c1`, the inhibition is 31% (active).

Regarding `O=C1C=C(c2ccc(Cl)cc2)C(=O)N1Nc1ccccc1`, the inhibition is 106% (active).

Regarding `COc1ccc2c(Cl)c(C(=O)NCc3ccco3)sc2c1`, the inhibition is -10.7% (inactive).

Regarding `Cc1nonc1NC(=O)c1ccccc1Br`, the inhibition is -12.3% (inactive).

Take `CC(=O)OCc1cc2cc(C)ccc2[nH]c1=O`: the inhibition is 5.81% (inactive).

For `COc1ccc(C2=NO[C@@H]3C(=O)N(Cc4ccccc4)C(=O)[C@H]23)cc1OC`, the inhibition was 6.43% (inactive).

For the molecule `COc1ccc(CCNS(=O)(=O)c2ccc(Cl)s2)cc1OC`, the inhibition is -1.32% (inactive).

In the case of `Cc1nc2ccc(NC(=O)C(F)(F)F)cc2o1`, the inhibition was -13.7% (inactive).

For `O=c1c2ccccc2oc2nc3n(c(=O)c12)CCCS3`, the inhibition was 5.66% (inactive).

On to `OC(c1ccccc1)c1nccn1Cc1ccccc1` (configuration not stated), for which the inhibition is -6.53% (inactive).

Consider `O=C(Nc1ccc2ccccc2c1)Nc1ccc2snnc2c1`, for which the inhibition is 96.1% (active).

As to `CCOc1ccccc1Nc1nnc(SCc2ccc(C(=O)OC)o2)s1`, the inhibition was -9.05% (inactive).

In the case of `COc1ccc(C(=O)Nc2ncc3c(n2)-c2ccccc2CC3)cc1`, the inhibition is 16.5% (inactive).

Consider `N#Cc1nc(Cc2ccccc2)oc1NCCc1ccccc1`, for which the inhibition was 18.8% (inactive).

In the case of `CC1(C)Cc2c(sc3nc(SCC(=O)NCc4ccccc4)n(-c4ccccc4)c(=O)c23)CS1`, the inhibition is 8.61% (inactive).

Turning to `c1ccc(-c2[nH]ncc2-c2nc3ccccc3[nH]2)cc1`, the inhibition is 11% (inactive).

Regarding `CCCC(=O)N(CCc1ccccc1)Cc1nc2ccccc2c(=O)[nH]1`, the inhibition was -6.28% (inactive).

Regarding `CN1CCN(c2ccc(NC(=O)COc3ccc(Cl)cc3Cl)cc2)CC1`, the inhibition was 0.47% (inactive).

In the case of `COC(=O)c1ccc(CSc2nnc(NC(C)C)s2)cc1`, the inhibition is 36.2% (active).

In the case of `CC1=CC(C)(C)N(C(=O)CSc2nnc(-c3ccccc3)o2)c2ccc(C)cc21`, the inhibition is 101% (active).

On to `Cn1ccs/c1=N\S(=O)(=O)c1ccc(C(C)(C)C)cc1`, for which the inhibition is -6.14% (inactive).

In the case of `O=C(Nc1ccccc1)c1nnsc1S(=O)(=O)c1ccc(Cl)cc1`, the inhibition is 76.3% (active).

For `N/C(=N\OC(=O)Nc1ccc(Cl)c(Cl)c1)c1ncc(C(F)(F)F)cc1Cl`, the inhibition is 3.3% (inactive).

Regarding `O=C(NCc1ccccc1)C1CCCN(S(=O)(=O)c2cccs2)C1` (configuration not stated), the inhibition is 0% (inactive).

In the case of `O=C(NC1CCN(Cc2ccccc2)CC1)c1ccccc1F`, the inhibition was 1.69% (inactive).

As for `O=C(c1ccc(Cl)cc1)c1ccc(OCC(O)CN2CCCCC2)cc1` (configuration not stated), the inhibition is 35.1% (active).

Consider `O=C(C1CCN(S(=O)(=O)c2cccs2)CC1)N1CCCCCC1`, for which the inhibition was 34.1% (active).

`O=C(NC1CCCCC1)C1CCCN(S(=O)(=O)c2cccs2)C1` (configuration not stated): the inhibition was -9.88% (inactive).

Regarding `COC(=O)Cc1cc(=O)oc2c(C)c(O)ccc12`, the inhibition was -6.64% (inactive).

`COc1ccc(-c2cc(C(F)(F)F)nc(NCc3cccnc3)n2)cc1`: the inhibition was 10.4% (inactive).

With `CCOC(=O)N1CCN(c2c(NCCCN3CCCC(C)C3)c(=O)c2=O)CC1` (configuration not stated), the inhibition is 7.09% (inactive).

As for `COc1cc(SC)ccc1C(=O)NCCOc1ccccc1Cl`, the inhibition is 4.48% (inactive).

Turning to `CCc1nn(-c2cc(Oc3cccc4ccccc34)nc(-c3ccccc3)n2)c(N)c1C#N`, the inhibition was -15.9% (inactive).

Turning to `COc1cc(OC)c(/C=N/NC(=O)c2ccc([N+](=O)[O-])cc2)cc1Br`, the inhibition was -4.41% (inactive).

For the molecule `Cc1nnc(NC(=O)Nc2ccc(Cl)c(Cl)c2)s1`, the inhibition is 5.16% (inactive).

For the molecule `Cc1ccc(CCN2CC(C(=O)O)CC2=O)cc1` (configuration not stated), the inhibition was -4.77% (inactive).

On to `COC(=O)c1ccc(Cc2ccccc2)o1`, for which the inhibition was 8.24% (inactive).

Turning to `CC(=O)Nc1ccccc1C(=O)C(=O)Nc1ccc(F)cc1`, the inhibition is -1% (inactive).

Turning to `CC(=O)c1cc(NC(=O)c2ccccc2)c(=O)oc1/C=C/N(C)C`, the inhibition is -1.13% (inactive).

Turning to `COc1ccc(/C=C2/S/C(=N/N=C3\CC4CCC3(C)C4(C)C)NC2=O)cc1` (configuration not stated), the inhibition is -0.32% (inactive).

Regarding `O=C(CCC(=O)OCc1cccc(C(=O)Oc2ccccc2)c1)Nc1cccc2ccccc12`, the inhibition was -3.63% (inactive).

On to `CCCOn1c(-n2nc(C)cc2C)nc2ccccc2c1=O`, for which the inhibition was 2.91% (inactive).

As to `O=C(c1cccc(F)c1)N1CCC(O)(c2cccnc2)CC1`, the inhibition is 1.27% (inactive).

For `O=C(Nc1ccc(Cl)cc1)c1ccsn1`, the inhibition is 8.05% (inactive).

As to `O=C1N=C2SCCN2/C1=C\c1c(Cl)cccc1Cl`, the inhibition was -3.72% (inactive).

As to `CCOC(=O)Nc1sc(C(=O)N(C)C)c(C)c1C(=O)OCC`, the inhibition is 21.1% (inactive).

With `COc1cccc(NC(=O)Cc2ccc(C)cc2)c1`, the inhibition is 24.4% (inactive).

`O=C(CCCCCn1c(=O)[nH]c2ccccc2c1=O)NCCc1c[nH]c2ccccc12`: the inhibition is -3.35% (inactive).

Take `O=C(CSc1ccc(/C=N/NC(=O)c2cccc(F)c2)o1)Nc1ccccc1`: the inhibition was -2.85% (inactive).

Regarding `C=CCCC(=O)Nc1nc(C)c(-c2csc(Nc3ccc(Cl)cc3)n2)s1`, the inhibition was 12.8% (inactive).

As for `Cc1cccc(NC(=O)CSc2nnc(-c3ccco3)o2)c1`, the inhibition was -0.81% (inactive).

On to `CCN(CC)C(=O)CSc1nc2ccccc2n1CC(=O)N1CCN(c2ccccc2OC)CC1`, for which the inhibition is 11.2% (inactive).

As to `O=c1c2ccccc2oc2nc(C3CCCCC3)n(Cc3ccco3)c(=O)c12`, the inhibition was 68.9% (active).

With `Cc1cc(C(=O)Nc2ccccc2N2CCOCC2)c2ccccc2n1`, the inhibition is -2.05% (inactive).

Consider `CC(C)c1nc(N2CCOCC2)c(C#N)c2c1COC(C)(C)C2`, for which the inhibition is -8.94% (inactive).

`CC(=O)c1cccc(NC(=O)N2CCCC2C(=O)NCCc2ccccc2)c1` (configuration not stated): the inhibition was 20% (inactive).

Turning to `O=C1c2ccccc2C(=O)N1CCC(c1ccccc1)c1ccco1` (configuration not stated), the inhibition was -1.67% (inactive).

On to `Cc1nc(Cl)c2oc3ccccc3c2n1`, for which the inhibition is 12.3% (inactive).

With `C=C(C)COc1ccc(-c2n[nH]c(C)c2-c2ccccc2OC)c(O)c1`, the inhibition is -7.36% (inactive).

Take `CN(Cc1nc2ccccc2c(=O)[nH]1)Cc1cc(=O)oc2ccc3ccccc3c12`: the inhibition was 39.3% (active).

In the case of `CC(CNC(=O)c1ccc(Br)o1)NC(=O)c1ccc(Br)o1` (configuration not stated), the inhibition is 36.5% (active).

For the molecule `COc1ccc(-c2ccc(Nc3ccc(S(=O)(=O)N4CCCC4)cc3)nn2)cc1OC`, the inhibition was 1.55% (inactive).

With `COc1ccc(-c2cc(C(F)(F)F)nc(S(C)(=O)=O)n2)cc1OC`, the inhibition is 54.9% (active).

For `Cc1cc(NC(=O)/C=C/C(=O)N(c2ccccc2C)C(C(=O)NC2CCCC2)c2ccc(F)cc2)no1` (configuration not stated), the inhibition is 0.32% (inactive).
